Composite z-score and z-score data for nine compounds are collected here from PubChem BioAssay.

The nature of assay [1]: small molecules captured by biotinylated probe aFSTL3 – biochemical, small-molecule microarray, fluorescence 635/667, stem cell growth factor project, primary screen (AID 1064).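 Also: measures binding of the biotinylated anti-FSTL3 antibody to printed compounds.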 To be noted: higher = more signal.
Assay [2] is described as follows: binders from COS7 lysate, DM2A8 probe, primary screen, torsin A project, cell lysate, small-molecule microarray, fluorescence 635/667 (AID 1065). To be noted: higher = more signal, COS7 lysate expressing mutant human TOR1A.
Assay [3] is described as follows: small molecules captured by biotinylated probe aFGF2 – biochemical, small-molecule microarray, fluorescence 635/667, stem cell growth factor project, primary screen (AID 1067).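 Also: measures binding of biotinylated aFGF2 protein to printed compounds on slides; z-score merges feature fluorescence and signal-to-noise across triplicate slides.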 To be noted: higher = more signal.
Assay [4] can be described thus: small molecules captured by biotinylated probe aFGF10 – biochemical, small-molecule microarray, fluorescence 635/667, stem cell growth factor project, primary screen (AID 1071).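 Also: score merges 667 nm spot intensity and signal to noise from triplicate slides.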 To be noted: higher = more signal.
The target of assay [5] is Neurogenic locus notch homolog protein 2 (Homo sapiens) (UniProt Q04721). The assay is described as follows: small molecules binding Notch2 protein – biochemical, small-molecule microarray, 635 nm fluorescence, stem cell growth factors, primary screen (AID 1073). To be noted: higher = more signal.
Assay [6] addresses Pro-neuregulin-1, membrane-bound isoform (Homo sapiens) (UniProt Q02297). The assay is described as follows: small molecules binding neuregulin-1 protein – biochemical, small-molecule microarray, fluorescence 635/667, psychiatric disease protein project, primary screen (AID 1075).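 Also: score combines 667 nm spot fluorescence with signal to noise.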 To be noted: NRG1 binding, 635 nm fluorescence, higher = more signal.
Assay [7] has as its system Neuregulin-1 EGF-like domain. The assay is described as follows: small molecules binding NRG1 EGF domain – biochemical, small-molecule microarray, 635 nm fluorescence, primary screen (AID 1081).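 Also: binding of the protein to compounds printed on small-molecule microarray slides.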 To be noted: higher = more signal.
Assay [8] is described as follows: FRG1 expression reporter modulators in myotubes – cell-based, C2C12 myotubes, firefly/Renilla luciferase, luminescence, FRG1 inhibition for FSHD, primary screen (AID 1084). To be noted: FRG1 promoter luciferase, higher = more signal, called active from +8 up or from −8 down.
Assay [9] in a line: small molecules captured by biotinylated probe aFST – biochemical, small-molecule microarray, fluorescence 635/667, stem cell growth factor project, primary screen (AID 1086).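 Also: score merges 667 nm fluorescence with signal-to-noise of each printed compound spot.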 To be noted: higher = more signal.
A short description of assay [10]: binders of probe aHhip on microarray, primary screen, stem cell growth factor project, biochemical, small-molecule microarray, fluorescence 635/667 (AID 1087).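 Also: score merges spot fluorescence at 667nm with spot signal to noise ratio.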 To be noted: higher = more signal.
Assay [11] has as its system PRMT1 (protein arginine N-methyltransferase 1). Briefly: small molecules binding arginine methyltransferase PRMT1 – biochemical, small-molecule microarray, 635 nm fluorescence, primary screen (AID 1088).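 Also: binding of Prmt1 protein to compounds spotted on small-molecule microarray slides.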 To be noted: higher = more signal.
A short description of assay [12]: growth effects on S. cerevisiae YJM789 – YJM789 clinical isolate, OD600, 24 h, basal, primary screen (AID 1089).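 Also: growth of clinical yeast isolate S. cerevisiae YJM 789 seeded 1000 cells per well; test concentration not given here.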 To be noted: higher = more signal, called active from +8 up or from −8 down.
Assay [13] is described as follows: S. pombe growth modifiers, basal conditions – strain 972, OD600, 24 h, no modulator, primary screen (AID 1090).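 Also: basal condition with compound alone and no growth modifier present; test concentration not given here.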 To be noted: S. pombe 972 growth, higher = more signal, called active from +8 up or from −8 down.
Assay [14] can be described thus: budding yeast growth modifiers under rapamycin – strain BY4716, OD600, 96 h, primary screen (AID 1091). Also: test concentration not given here. To be noted: S. cerevisiae BY4716 + rapamycin, higher = more signal, called active from +8 up or from −8 down.
In assay [15] the target is Torsin-1A-interacting protein 2 (Homo sapiens) (UniProt Q8NFQ8). The assay is described as follows: small molecules binding lysate-expressed LULL1 – cell lysate, human LULL1 lysate, 635/667 nm fluorescence, primary screen (AID 1092).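 Also: score merges per-feature 667 nm fluorescence with signal-to-noise.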 To be noted: small-molecule microarray, hLULL1 lysate binding, 635 nm fluorescence; higher = more signal.
Torsin-1A-interacting protein 2 (Homo sapiens), sequence (Q8NFQ8 whole entry, looked up): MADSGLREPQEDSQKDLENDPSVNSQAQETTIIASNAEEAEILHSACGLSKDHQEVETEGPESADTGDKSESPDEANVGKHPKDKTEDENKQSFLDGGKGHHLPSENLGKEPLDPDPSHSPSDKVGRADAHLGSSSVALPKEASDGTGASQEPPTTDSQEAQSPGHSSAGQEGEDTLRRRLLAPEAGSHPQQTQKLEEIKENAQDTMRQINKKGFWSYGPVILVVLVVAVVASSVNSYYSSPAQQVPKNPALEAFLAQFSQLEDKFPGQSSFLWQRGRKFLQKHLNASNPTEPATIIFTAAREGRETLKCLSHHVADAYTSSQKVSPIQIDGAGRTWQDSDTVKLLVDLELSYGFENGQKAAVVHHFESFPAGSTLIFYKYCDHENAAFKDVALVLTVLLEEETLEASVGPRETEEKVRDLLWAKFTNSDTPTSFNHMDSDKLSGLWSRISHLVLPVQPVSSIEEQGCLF
Assay [16] in a line: optical density change of DRC41 E. coli – strain DRC41, OD650, 24 h, E. coli filamentation project, primary screen (AID 1093).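 Also: MC1000 strain lacking acrAB efflux and sulA so SOS filamentation is blocked; test concentration not given here.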 To be noted: E. coli DRC41 growth, higher = more signal, called active from +8 up or from −8 down.
A short description of assay [17]: probe aLefty2 binding to arrayed compounds – biochemical, biotinylated probe, 635/667 nm fluorescence, primary screen (AID 1094).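 Also: score merges spot fluorescence near 667 nm with spot signal-to-noise ratio.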 To be noted: small-molecule microarray, higher = more signal.
In assay [18] the test system is Noggin (protein binding on small-molecule microarray). The assay is described as follows: small molecules binding Noggin protein – biochemical, 635/667 nm fluorescence, primary screen (AID 1095).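 Also: score merges 667 nm feature fluorescence with signal to noise over triplicate slides.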 To be noted: 635 nm fluorescence, higher = more signal.
In assay [19] the target is Neurogenic locus notch homolog protein 3 (Homo sapiens) (UniProt Q9UM47). Briefly: small molecules binding NOTCH3 protein – biochemical, 635/667 nm fluorescence, primary screen (AID 1096). To be noted: small-molecule microarray, 635 nm fluorescence, higher = more signal.
Neurogenic locus notch homolog protein 3 (Homo sapiens), sequence (Q9UM47 whole entry, looked up): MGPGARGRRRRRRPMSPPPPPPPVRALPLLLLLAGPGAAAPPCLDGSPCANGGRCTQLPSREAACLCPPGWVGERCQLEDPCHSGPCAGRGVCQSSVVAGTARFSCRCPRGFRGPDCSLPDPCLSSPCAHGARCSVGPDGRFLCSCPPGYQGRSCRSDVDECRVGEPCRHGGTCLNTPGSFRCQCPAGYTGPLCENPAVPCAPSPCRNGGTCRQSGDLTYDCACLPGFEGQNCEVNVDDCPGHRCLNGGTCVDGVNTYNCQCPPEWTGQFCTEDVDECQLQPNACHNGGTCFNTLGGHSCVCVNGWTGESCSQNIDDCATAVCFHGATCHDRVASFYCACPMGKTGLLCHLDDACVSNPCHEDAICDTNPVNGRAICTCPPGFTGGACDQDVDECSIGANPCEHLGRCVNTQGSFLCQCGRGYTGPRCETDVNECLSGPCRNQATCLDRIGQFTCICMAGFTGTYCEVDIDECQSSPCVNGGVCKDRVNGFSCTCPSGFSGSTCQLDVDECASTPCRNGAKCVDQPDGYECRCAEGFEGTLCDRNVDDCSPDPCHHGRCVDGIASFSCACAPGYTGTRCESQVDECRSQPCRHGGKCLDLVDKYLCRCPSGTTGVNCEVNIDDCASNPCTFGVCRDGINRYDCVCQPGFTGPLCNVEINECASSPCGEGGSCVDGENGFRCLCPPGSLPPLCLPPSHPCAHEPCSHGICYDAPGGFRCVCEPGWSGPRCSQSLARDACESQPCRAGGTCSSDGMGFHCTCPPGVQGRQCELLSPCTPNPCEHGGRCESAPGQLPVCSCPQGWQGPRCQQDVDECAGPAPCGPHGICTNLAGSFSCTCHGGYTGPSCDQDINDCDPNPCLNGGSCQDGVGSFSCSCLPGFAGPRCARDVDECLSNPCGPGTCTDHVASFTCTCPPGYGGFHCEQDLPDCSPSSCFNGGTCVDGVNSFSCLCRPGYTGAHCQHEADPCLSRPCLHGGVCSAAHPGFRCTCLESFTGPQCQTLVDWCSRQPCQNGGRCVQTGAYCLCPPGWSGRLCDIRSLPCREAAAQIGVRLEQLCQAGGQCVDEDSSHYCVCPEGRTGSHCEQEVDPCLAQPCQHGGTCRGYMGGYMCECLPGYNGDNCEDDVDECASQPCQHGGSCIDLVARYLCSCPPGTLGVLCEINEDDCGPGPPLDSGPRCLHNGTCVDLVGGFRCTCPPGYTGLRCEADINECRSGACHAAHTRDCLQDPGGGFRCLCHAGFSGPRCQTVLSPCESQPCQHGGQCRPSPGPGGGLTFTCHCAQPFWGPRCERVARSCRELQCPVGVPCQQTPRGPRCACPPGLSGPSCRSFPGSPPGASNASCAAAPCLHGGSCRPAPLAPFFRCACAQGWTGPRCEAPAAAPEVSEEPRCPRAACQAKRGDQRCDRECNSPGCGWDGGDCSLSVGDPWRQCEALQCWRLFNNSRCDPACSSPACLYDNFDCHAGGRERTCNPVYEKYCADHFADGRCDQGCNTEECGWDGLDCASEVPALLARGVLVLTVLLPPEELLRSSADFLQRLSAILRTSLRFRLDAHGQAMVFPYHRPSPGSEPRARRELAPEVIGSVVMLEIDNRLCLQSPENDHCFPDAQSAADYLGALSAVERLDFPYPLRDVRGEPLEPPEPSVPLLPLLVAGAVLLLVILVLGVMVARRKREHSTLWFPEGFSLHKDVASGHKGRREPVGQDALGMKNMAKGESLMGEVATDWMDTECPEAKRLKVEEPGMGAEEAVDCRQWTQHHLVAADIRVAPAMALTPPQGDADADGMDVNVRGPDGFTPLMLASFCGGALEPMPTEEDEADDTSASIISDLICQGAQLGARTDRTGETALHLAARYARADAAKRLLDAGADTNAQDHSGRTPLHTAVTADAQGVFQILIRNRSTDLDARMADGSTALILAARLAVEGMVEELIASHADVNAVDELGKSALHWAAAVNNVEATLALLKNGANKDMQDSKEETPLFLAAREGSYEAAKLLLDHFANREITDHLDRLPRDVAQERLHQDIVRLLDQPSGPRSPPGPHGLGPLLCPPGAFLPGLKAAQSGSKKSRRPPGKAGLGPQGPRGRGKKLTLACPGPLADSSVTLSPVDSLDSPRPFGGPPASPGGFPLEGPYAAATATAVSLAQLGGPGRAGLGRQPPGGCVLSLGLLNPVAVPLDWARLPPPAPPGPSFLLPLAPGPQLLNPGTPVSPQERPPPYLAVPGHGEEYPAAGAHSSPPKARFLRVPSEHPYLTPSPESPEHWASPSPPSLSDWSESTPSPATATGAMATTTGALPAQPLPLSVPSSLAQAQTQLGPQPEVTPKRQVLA
Assay [20] in a line: probe aEGFR binding to arrayed compounds – biochemical, biotinylated probe, 635/667 nm fluorescence, primary screen (AID 1097).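 Also: probe is a biotinylated anti-EGFR antibody binding compounds printed on slides; score combines fluorescence near 667 nm and signal to noise of each spot.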 To be noted: small-molecule microarray, higher = more signal.

Active and inactive are the calls of the source.

Pro-neuregulin-1, membrane-bound isoform (Homo sapiens), sequence (Q02297 whole entry, looked up, the tested form may be a part, canonical isoform): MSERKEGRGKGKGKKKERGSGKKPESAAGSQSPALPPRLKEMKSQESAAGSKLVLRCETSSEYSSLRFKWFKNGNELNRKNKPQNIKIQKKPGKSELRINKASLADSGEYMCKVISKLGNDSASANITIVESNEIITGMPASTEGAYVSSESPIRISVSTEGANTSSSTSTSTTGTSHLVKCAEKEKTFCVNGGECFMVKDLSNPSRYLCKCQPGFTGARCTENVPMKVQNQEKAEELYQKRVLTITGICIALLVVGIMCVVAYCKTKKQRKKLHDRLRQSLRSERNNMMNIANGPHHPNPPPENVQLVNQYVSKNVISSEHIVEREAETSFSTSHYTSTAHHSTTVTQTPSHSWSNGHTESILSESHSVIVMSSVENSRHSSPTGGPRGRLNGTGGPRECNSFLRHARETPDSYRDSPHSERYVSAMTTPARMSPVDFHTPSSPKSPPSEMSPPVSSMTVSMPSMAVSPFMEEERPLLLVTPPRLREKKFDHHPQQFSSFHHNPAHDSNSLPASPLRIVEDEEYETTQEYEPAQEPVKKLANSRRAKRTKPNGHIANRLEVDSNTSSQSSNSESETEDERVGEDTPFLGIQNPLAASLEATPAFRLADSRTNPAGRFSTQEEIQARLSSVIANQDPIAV

Regarding `O=C(NC1CC1)[C@@H]1c2ccccc2C(=O)N(Cc2ccccc2Cl)[C@H]1c1ccc(CO)cc1`, the composite z-score in [1] was -0.255; in assay [2], 0.256; in [3] it was -0.104; in [4], 0.486; in assay [5], 0.532; in assay [6], 0.93. Further, the composite z-score in [7] is 1.32; in [9], 0.882; in assay [10], -0.15; in assay [11] it was 1.54; in assay [15] it was 2.77; in assay [17] it was 0.161. For the same compound, the results for the composite z-score in assay [18], in [19] and in [20] were 1.02, 1.11 and 0.0103, respectively. Also, the z-score was -2.22 (inactive) in assay [8]; -2.17 (inactive) in [12]; -2.52 (inactive) in assay [13]; -1.66 (inactive) in assay [14]; 4.01 (inactive) in assay [16].
For `C=CCN1C(=O)[C@]2(O[C@H](CCn3cc([C@H](O)c4ccccc4)nn3)[C@@H]([Si](C)(C)c3ccc(OC)cc3)[C@@H]2C)c2cc(N3CCC3=O)ccc21`, the composite z-score is -0.0453 in [1]; 0.334 in assay [2]; 0.0087 in [3]; 0.679 in assay [4]; -0.255 in assay [5]; 1.9 in assay [6]. The composite z-score in assay [7] is 1.14; in assay [9], -0.282; in assay [10] it was 0.0505; in [11] it was 0.942; in [15] it was 1.56; in assay [17], -0.0397. The composite z-score in assay [18] was 1.82; in assay [19], 0.803; in [20], -0.154. For the same compound, the z-score in assay [8] was -1.43 (inactive); in assay [12] it was 0.487 (inactive); in assay [13], 0.406 (inactive); in [14], 2.47 (inactive); in [16], 1.28 (inactive).
With `C=C(C)[C@@H]1CC=C(C(O)C2C=CC3C(=O)N(c4ccccc4)C(=O)C3N2Nc2ccccc2)CC1` (stereo not given in full), the composite z-score in [1] stood at 1.08; in assay [2], 0.881; in [3], 0.364; in assay [4] it was 0.929; in assay [5], 1.26; in assay [6], 1.57. In addition, the composite z-score in assay [7] amounted to 1.28; in assay [9], 1.54; in assay [10] it was 1.07; in [11] it was 1.55; in assay [15] it was 3.32; in [17], 0.467. In addition, the composite z-score in assay [18] turned out to be 0.302; in [19] it was 1.05; in assay [20], 0.34. Further, the z-score is -0.441 (inactive) in assay [8]; 0.0118 (inactive) in [12]; 0.0527 (inactive) in assay [13]; 0.0587 (inactive) in [14]; -0.784 (inactive) in [16].
Turning to `CN1C(=O)C2C=CC(C(O)c3ccc([N+](=O)[O-])cc3)N(N3CCCCC3)C2C1=O` (stereo not given), the composite z-score was 1.11 in [1]; -0.306 in [2]; 0.132 in assay [3]; 0.695 in assay [4]; 1.6 in assay [5]; 1.3 in assay [6]. Also, the composite z-score in [7] was 0.961; in assay [9] it was 1.36; in assay [10], -0.365; in [11], 0.957; in [15], 2.69; in [17], 0.347. The composite z-score in assay [18] is -0.245; in [19], 1.07; in [20], 0.161. In addition, the z-score in assay [8] was 0.198 (inactive); in [12], 0.462 (inactive); in assay [13], 0.647 (inactive); in assay [14], 0.19 (inactive); in assay [16], -1.74 (inactive).
Regarding `CC(C)N1C(=O)C[C@@](C(=O)NCC(F)(F)F)(c2ccc([N+](=O)[O-])cc2)[C@H]1c1ccc(CO)cc1`, the composite z-score in assay [1] is 0.27; in [2], 0.513; in assay [3], -0.147; in [4] it was -0.336; in [5] it was -0.545; in [6] it was 0.769. Besides, the composite z-score in assay [7] was 0.541; in [9], -0.531; in assay [10], -0.0994; in [11] it was 1.55; in assay [15], 3.32; in assay [17], -0.195. For the same compound, the composite z-score was 0.493 in assay [18], 0.356 in [19] and -0.0987 in assay [20]. For the same compound, the z-score in assay [8] was -0.468 (inactive); in assay [12], -0.804 (inactive); in [13] it was -1.63 (inactive); in [14], -1.63 (inactive); in assay [16], -0.29 (inactive).
For `C=CCNC(=O)[C@@H]1[C@H]2C(=O)O[C@H](c3ccccc3)[C@H](c3ccccc3)N2[C@H](c2ccc(O)cc2)[C@@]12C(=O)N(C(=O)OCCOC)c1ccc(C#CCNC(N)=O)cc12`, the composite z-score in [1] came to 0.2; in [2], 0.383; in assay [3], 0.0793; in assay [4] it was 0.714; in assay [5] it was 0.211; in assay [6], 1.22. Moreover, the composite z-score in [7] was 0.955; in assay [9], 1.15; in [10], -0.311; in assay [11], 1.03; in assay [15], 2.29; in assay [17] it was 0.261. The composite z-score is 1.12 in [18], 1.1 in assay [19] and -0.0549 in assay [20]. Further, the z-score in [8] was -0.989 (inactive); in assay [12] it was -1.76 (inactive); in assay [13], 0.18 (inactive); in assay [14], 0.462 (inactive); in assay [16], -0.213 (inactive).
In the case of `C[N+](C)(C)CCCCCCNC(=O)[C@@H]1C[C@@H]2C(=O)N[C@@H](Cc3ccccc3)C(=O)N2[C@@H]1c1cccc(OCCO)c1`, the composite z-score was -0.0274 in [1]; 0.673 in assay [2]; -0.0969 in assay [3]; 0.44 in assay [4]; -0.165 in [5]; 1.2 in assay [6]. In addition, the composite z-score in assay [7] is 1.34; in assay [9], 0.143; in assay [10] it was 0.236; in [11], 1.57; in assay [15], 2.87; in assay [17] it was 0.0235. In addition, the composite z-score in assay [18] was 1.82; in [19] it was 1.09; in [20], -0.0688. For the same compound, the z-score was 1.5 (inactive) in assay [8]; -0.165 (inactive) in assay [12]; 0.297 (inactive) in assay [13]; -0.214 (inactive) in assay [14]; 1.02 (inactive) in assay [16].
Turning to `CC1CC/C=C\[C@H]2OC34C=CCN(C(C)(C)C)C(=O)[C@H]3N(CCO)C(=O)[C@@H]4C2C(=O)O1` (stereo not given in full), the composite z-score in [1] is -0.133; in [2], 0.0564; in [3], -0.217; in assay [4] it was -0.749; in assay [5], -1.56; in assay [6] it was -1.02. Also, the composite z-score in assay [7] was 0.784; in assay [9], -0.529; in assay [10] it was -0.0645; in assay [11], 1.06; in [15] it was 2.92; in assay [17], -0.0589. Also, the composite z-score in assay [18] was 0.112; in assay [19], -0.916; in assay [20], -0.312. In addition, the z-score in assay [8] is 0.0503 (inactive); in assay [12], -1.33 (inactive); in assay [13], -0.905 (inactive); in assay [14] it was -0.471 (inactive); in assay [16], 1.45 (inactive).
As for `O=C(OCc1ccccc1)C1=CCC2c3[nH]c4ccccc4c3C(=O)C1N2S(=O)(=O)c1ccccc1[N+](=O)[O-]` (stereo not given), the composite z-score is -0.154 in [1]; -0.0749 in assay [2]; 0.105 in assay [3]; 0.982 in [4]; 1.7 in assay [5]; 1.65 in assay [6]. Also, the composite z-score in [7] stood at 1.19; in assay [9], 0.627; in [10] it was 0.0759; in assay [11], 1.52; in [15] it was 3.57; in assay [17], 0.0673. Besides, the composite z-score in assay [18] is 0.614; in [19], 1.03; in assay [20], -0.112. For the same compound, the z-score in assay [8] was -4.32 (inactive); in assay [12], 0.802 (inactive); in assay [13] it was 1.1 (inactive); in assay [14], 7.14 (inactive); in assay [16], -0.639 (inactive).
